From publication PMC4336329 (PLoS ONE, 2015)
The campaign covered roughly 310,000 compounds. About 14,000 (4.5%) showed an effect of 50% or more. The effect is printed as a negative number. What follows is part of a selection rich in strong results, with near analogues and random picks from the rest.

Target: human ether-à-go-go-related gene (hERG) potassium channel (human, UniProt Q12809)
Test: primary screen, population patch clamp on CHO cells stably expressing hERG; higher = less effect of the substance
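Further: peak tail current of the secondary pulse compared with the same well before compound.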

Sequence of human ether-à-go-go-related gene (hERG) potassium channel (Q12809 whole entry, looked up): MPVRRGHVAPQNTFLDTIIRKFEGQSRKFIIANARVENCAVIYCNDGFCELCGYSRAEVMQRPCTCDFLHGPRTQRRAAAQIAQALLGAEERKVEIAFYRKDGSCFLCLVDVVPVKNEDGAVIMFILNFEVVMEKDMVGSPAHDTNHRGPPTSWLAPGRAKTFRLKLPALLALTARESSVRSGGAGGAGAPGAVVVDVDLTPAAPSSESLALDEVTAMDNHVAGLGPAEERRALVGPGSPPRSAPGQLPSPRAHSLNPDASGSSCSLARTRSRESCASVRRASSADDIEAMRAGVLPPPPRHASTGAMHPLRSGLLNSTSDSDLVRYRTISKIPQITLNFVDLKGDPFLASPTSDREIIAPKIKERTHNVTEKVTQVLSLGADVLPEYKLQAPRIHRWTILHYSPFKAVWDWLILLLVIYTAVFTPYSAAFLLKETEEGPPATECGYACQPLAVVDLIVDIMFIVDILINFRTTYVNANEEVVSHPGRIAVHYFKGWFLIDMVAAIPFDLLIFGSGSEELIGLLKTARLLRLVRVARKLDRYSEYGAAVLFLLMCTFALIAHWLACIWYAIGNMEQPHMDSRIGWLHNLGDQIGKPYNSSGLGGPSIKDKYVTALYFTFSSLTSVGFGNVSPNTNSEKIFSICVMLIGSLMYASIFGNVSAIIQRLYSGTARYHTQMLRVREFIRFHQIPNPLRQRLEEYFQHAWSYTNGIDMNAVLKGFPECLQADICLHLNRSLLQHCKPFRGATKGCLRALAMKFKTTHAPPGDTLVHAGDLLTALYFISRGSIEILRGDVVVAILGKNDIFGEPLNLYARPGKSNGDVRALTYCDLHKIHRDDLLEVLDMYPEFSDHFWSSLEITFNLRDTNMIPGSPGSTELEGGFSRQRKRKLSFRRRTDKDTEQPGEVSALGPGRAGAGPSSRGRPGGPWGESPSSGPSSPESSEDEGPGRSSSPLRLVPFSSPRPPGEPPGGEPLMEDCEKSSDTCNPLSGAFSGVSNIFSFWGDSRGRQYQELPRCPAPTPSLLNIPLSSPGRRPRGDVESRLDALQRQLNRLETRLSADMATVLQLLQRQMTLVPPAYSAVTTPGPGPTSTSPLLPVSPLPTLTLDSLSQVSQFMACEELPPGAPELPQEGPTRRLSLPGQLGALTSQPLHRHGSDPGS

| Structure (SMILES) | hERG current change (%, negative = inhibition) at 10uM |
| --- | --- |
| O=C(Nc1cccc(S(=O)(=O)N2CCCCCC2)c1)C1CCN(C(=O)c2ccc(Cl)cc2)CC1 | -41.9% |
| Cc1ccccc1NC(=S)N(CCN1CCCCCC1)Cc1cccs1 | -39.5% |
| COc1ccc(CCNC(=O)CSc2n[nH]c(N)n2)cc1OC | 30.1% |
| CCOC(=O)c1nnn(-c2nonc2N)c1COc1c(C=O)cccc1OC | -6.2% |
| CN(C)CCCN(Cc1ccccc1)C(=S)Nc1cccc(C(F)(F)F)c1 | -52.6% |
| COC(=O)C1=C(C(=O)OC)[C@@H]2N(C)c3ccccc3[C@@]23C[C@@H](C(=O)OC)N(C(=O)COCc2ccccc2)C3=N1 | -9.16% |
| Cc1ccccc1OCC(=O)NCC(c1ccco1)N1CCCCC1 (stereo not drawn) | -31.4% |
| CN(N=Nc1ccc([N+](=O)[O-])cc1)c1ccccc1 | 15% |
| O=C1CN(C(=O)COC(=O)Cc2ccsc2)c2ccccc2N1 | -4.05% |
| COCCn1cc(C(=O)NCc2ccco2)c2c3ccccc3n(C)c2c1=O | -20.6% |
| Cc1nn(C(C)C)c(C)c1CN1CCCC(C(=O)c2cccc(OC(C)C)c2)C1 (stereo not drawn) | -39.6% |
| CCCCOc1ccc(-c2csc(N)n2)cc1[N+](=O)[O-] | 11.2% |
| Cc1c(C)n(C)c2ccc(C(=O)NCCCN3CCOCC3)cc12 | 10.8% |
| CC(C)(C)OC(=O)N1CCC[C@H]1c1nnc(SCc2c(Cl)cccc2Cl)o1 | -57.5% |
| COc1cc(NC(=O)Nc2cccc([N+](=O)[O-])c2)cc(OC)c1 | 1.42% |
| CCc1cccc(NC(=O)CCc2c(C)nn(-c3ccc(N4CCOCC4)nn3)c2C)c1 | -51.4% |
| CSc1cccc(NC(=S)N(CCN(C)C)C(C)c2ccncc2)c1 (stereo not drawn) | -50.6% |
| CC1C2CC(C(CN(C)C)/C2=N/O)C1(C)C (stereo not drawn) | -9.04% |
| COc1cc(C(=O)NCCCn2ccnc2)cc(OC)c1OC.Cl | 20.6% |

| Structure (SMILES) | hERG current change (%, negative = inhibition) at 10uM |
| --- | --- |
| CCOc1ccccc1NC(=O)NCc1ccco1 | 8.52% |
| CC(=O)Oc1cc2cccc(OC(C)=O)c(=O)c2c(OC(C)=O)c1OC(C)=O | 1.34% |
| CCn1c(SCC(=O)N/N=C/C=C/c2ccco2)nnc1-c1ccccc1 | -34.7% |
| CC(=O)Nc1ccc(SC[C@H](CC(C)C)N2CCN(CCc3ccccc3)CCC2=O)cc1 | -59.1% |
| CC(=O)Nc1ccc(SC[C@H](Cc2ccccc2)N2CC[C@@H](O)CCC2=O)cc1 | -7.75% |
| Nc1ccccc1Cl | 10.3% |
| CN(C)Cc1ccccc1Sc1ccc(Br)cc1 | -15.6% |
| O=C(Nc1ccccc1)Nc1nnc(Cc2ccc(F)cc2)s1 | 20.1% |
| COc1cc(C)c(NC(=S)Nc2ccc(Cl)c(Cl)c2)cc1OC | 5.06% |
| O=C(Nc1ccc(-n2cccn2)cc1)C1CCN(Cc2ccsc2)CC1 | -81.1% |
| CCCS(=O)(=O)N1CCCC(C(=O)NCCN(C)Cc2ccccc2)C1 (stereo not drawn) | -8.41% |
| COCCCNc1nc2nonc2nc1N1CCN(C2CCCC2)CC1 | -20.2% |
| COc1ccc(C(=O)N2CCN(c3ccccn3)CC2)cc1[N+](=O)[O-] | -14.9% |
| O=C(/C=C/c1ccccc1Cl)Nc1ccc(-c2nnc3n2CCCCC3)cc1 | -6.47% |
| CCCC/C(O)=C1\C(=O)CC(C)(C)CC1=NCCCCCC(=O)O | 7.59% |
| O=C(c1cnsn1)N1CCC(CO)(Cc2cccc(F)c2)CC1 | 10.8% |
| CSc1ccc(CNCC2CCCO2)cc1.Cl (stereo not drawn) | 2.99% |
| C=CCOc1ccccc1CN1CCSCC1 | -11.2% |
| Cc1ccc(NC(=O)COC(=O)C2CC3C=CC2C3)cc1S(=O)(=O)N1CCCCC1 (stereo not drawn) | -7.32% |

| Structure (SMILES) | hERG current change (%, negative = inhibition) at 10uM |
| --- | --- |
| CCC1(c2ccccc2)NC(=O)N(CC(=O)Nc2ccccc2C(=O)NC2CCCC2)C1=O (stereo not drawn) | -53.8% |
| COCCn1c(SCC(=O)N2CCc3ccccc3C2)nc2ccccc2c1=O | -43.8% |
| Cc1ccnc(SC2CC(=O)N(c3ccc([N+](=O)[O-])cc3)C2=O)n1 (stereo not drawn) | -26.8% |
| O=C(O)C1CCN(C(=O)COc2ccc(Br)cc2)CC1 | 38% |
| Cl.N=c1n(CCN2CCOCC2)c2ccccc2n1CC(O)COc1ccccc1 (stereo not drawn) | -39.3% |
| CCN(C(=O)COC(=O)Cc1c[nH]c2ccccc12)c1c(N)n(Cc2ccccc2)c(=O)[nH]c1=O | 16.3% |
| Cc1cc2cc(C#N)c(NCCNC(=S)NCCCN3CCOCC3)nc2cc1C | -24.5% |
| Cc1cccc(-n2c(SCC(=O)Nc3ccc4c(c3)OCO4)nnc2-c2ccoc2C)c1 | -0.162% |
| COc1ccccc1NS(=O)(=O)c1cccc(C(=O)NN=C2CCCC2)c1 | 0.33% |
| Cc1ccc2cc(NC(=O)c3cccc(F)c3)ccc2n1 | 0.701% |
| O=C(NCc1ccco1)C(=O)c1cn(CC(=O)N2CCCCC2)c2ccccc12 | 19.3% |
| CCc1c(C)nc2ncnn2c1Nc1ccccc1C | -34.1% |
| CC(=O)c1c(C)nc(-c2ccc3c(c2)OCO3)n1O | 0.643% |
| Cc1[nH]n(-c2ccccc2)c(=O)c1C=NCCc1ccccc1 | -12.7% |
| O=C(Nc1ccnn1C1CCN(Cc2ccccc2)CC1)c1ccccc1Cl | -76.1% |
| CC(=O)N/C(=C\c1ccccc1)C(=O)OCc1ccc(C)cc1 | -19.9% |
| Cc1ccc(OCC(=O)N2CCN(C(=O)c3cccc(F)c3)CC2)cc1 | -13.3% |
| CC(C)CN1CCC(=O)N([C@H](CO)c2ccccc2)CC1 | 9.33% |
| O=[N+]([O-])c1ccc(NCCCNS(=O)(=O)c2ccccc2)cc1 | -64.7% |
